Most compounds without a hit are left out; they make up all but 0.9% or so of the library.
PfHsp40 yeast: restores yeast growth despite PfHsp40 toxicity; S. cerevisiae expressing PfHsp40, growth rescue, ATP luminescence; growth rescue, % at 12.5 µM; 340,000 tested, 0.68% active; in the data active = growth rescue above about 28%, passing the limit was not always enough;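 also: yeast W303a lacking pdr1 and pdr3 grown in galactose medium; growth measured after three days at 30 °C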
BioA inh-1: blocks M. tuberculosis BioA enzyme activity; purified M. tuberculosis BioA enzyme, plate reader; inhibition, % at 9.99 µM; 360,000 tested, 0.096% active; AID 602481; in the data active = inhibition above about 40%
RN4220 kill: S. aureus RN4220 growth inhibition; AID 1259311; inhibition, % (no concentration beside the values); 330,000 tested, 0.33% active; OD600, 16 h; in the data active = inhibition above about 85%;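 also: plate controls were untreated cells for no effect and reference antibiotic for full effect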
ugtP null kill: growth inhibition of S. aureus ugtP deletion strain | S. aureus RN4220 ugtP deletion, OD600 growth, 16 h | growth inhibition, % (test concentration not listed) | 330,000 tested, 0.54% active; in the data active = growth inhibition above about 68%;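 also: plate controls were untreated wells for no effect and antibiotic for full effect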
Mtb betalactam: beta-lactam sensitization of Mtb H37Rv. AID 434955. M. tuberculosis H37Rv growth with meropenem, percent inhibition. 330,000 tested, 0.27% active. inhibition, % at 25 µM;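 also: growth measured after seven days incubation then overnight dye step; 0% = bacteria only wells and 100% = bacteria with antibiotic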
BioA inh-2: Mtb BioA enzyme inhibition; shares compounds with BioA inh-1; 310 tested, under 10 active; max activity, %; purified BioA enzyme, plate reader, dose response;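 also: top concentration of the dilution series was 10 µM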
Target sequence (P9WQ81 whole entry, looked up): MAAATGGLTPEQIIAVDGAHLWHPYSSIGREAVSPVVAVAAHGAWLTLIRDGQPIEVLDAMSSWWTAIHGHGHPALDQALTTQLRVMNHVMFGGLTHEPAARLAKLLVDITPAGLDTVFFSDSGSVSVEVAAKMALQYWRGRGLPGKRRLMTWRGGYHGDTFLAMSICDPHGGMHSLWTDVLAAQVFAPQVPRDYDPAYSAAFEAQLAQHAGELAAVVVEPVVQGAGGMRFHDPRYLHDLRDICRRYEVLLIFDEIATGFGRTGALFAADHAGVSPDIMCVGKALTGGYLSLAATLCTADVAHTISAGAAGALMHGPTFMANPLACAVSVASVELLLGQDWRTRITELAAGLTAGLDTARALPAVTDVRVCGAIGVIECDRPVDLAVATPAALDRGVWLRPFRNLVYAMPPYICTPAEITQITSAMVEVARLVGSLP
HepG2 cytotox: HepG2 viability loss; max activity, %; HepG2 cytotoxicity, plate reader; AID 651898; 310 tested, under 10 active; shares compounds with BioA inh-1
NIH3T3 tox 5: cytotoxicity in NIH3T3 cells | activity change, negative = cytotoxicity, % at 26 µM | shares compounds with BioA inh-1 | plate reader | 310 tested, under 10 active
Starred values were filed as active, the others as inactive; [ ] = dose if it differs, or a comment. Unless noted, no rule for the calls is given here.

For O=C1N=C2SCCN2C1=Cc1ccccc1Cl the results were RN4220 kill 7 and ugtP null kill 8.
For COc1cc(-c2n[nH]c(=S)n2-c2cccc(C(F)(F)F)c2)cc(OC)c1OC the results were PfHsp40 yeast 0, BioA inh-1 43*, RN4220 kill 1, ugtP null kill 0, Mtb betalactam -7, BioA inh-2 -6, HepG2 cytotox -9 and NIH3T3 tox 5 -6.
Cc1nnc(N2CCC(C(=O)N3CCCCC3)CC2)c2nn(-c3ccc(Cl)cc3)c(C)c12 was read as PfHsp40 yeast -1, BioA inh-1 51*, RN4220 kill 0, ugtP null kill 0, Mtb betalactam 2, BioA inh-2 4, HepG2 cytotox 11 and NIH3T3 tox 5 -5.
CC(=O)c1ccc(NC(=O)C2CC(=O)N(Cc3ccccc3)C2)cc1 (stereo not given) was read as PfHsp40 yeast 0, BioA inh-1 74*, RN4220 kill -1, ugtP null kill 6, Mtb betalactam -10, BioA inh-2 -8, HepG2 cytotox 4 and NIH3T3 tox 5 -13.
CCOC(=O)C1CCN(C(=O)Nc2ccc3snnc3c2)CC1 was read as PfHsp40 yeast 1, BioA inh-1 72*, RN4220 kill 3, ugtP null kill 0, Mtb betalactam -18, BioA inh-2 -7, HepG2 cytotox -12 and NIH3T3 tox 5 4.
`O=C(N/N=C/c1c(O)n(Cc2ccccc2)c(=O)[nH]c1=O)c1ccccc1O` gave PfHsp40 yeast 97*, RN4220 kill 3, ugtP null kill 3 and Mtb betalactam 3.
Screening CC(=O)c1ccc(-c2ccc(C3C4C=CCC[C@@]4(C)C(=O)N3Cc3ccccc3)c(F)c2)cc1 (stereo not given in full) returned RN4220 kill -2 and ugtP null kill 6.
Screening Fc1ccc(-c2ccc3c(c2)C2CC3CCN2)cc1 (stereo not given) returned PfHsp40 yeast -2, BioA inh-1 66*, BioA inh-2 -5, HepG2 cytotox 16 and NIH3T3 tox 5 -2.
N#Cc1ccc(C23CC4(C2)C(CN(CC2CCCCC2)C4c2ccccc2)C3c2ccc(C(F)(F)F)cc2)cc1 (stereo not given) was read as RN4220 kill -7 and ugtP null kill -7.
Screening C=C(C)C(=O)Nc1cccc(C2=NOC3(C2)CC(C(N)=O)N(C(=O)CC#N)C3)c1 (stereo not given) returned RN4220 kill 4 and ugtP null kill -4.
Screening COc1ccc(CC(=O)NN=C(C)c2ccccn2)cc1 returned RN4220 kill 5 and ugtP null kill -1.
`COC(=O)c1c(C(=O)OC)c(-c2ccc(OC)cc2)n2c1CS(=O)C2` (stereo not given) gave PfHsp40 yeast 0, BioA inh-1 17, RN4220 kill 4, ugtP null kill 7 and Mtb betalactam -11.
For CC(C)C1S/C(=N/N=Cc2cccs2)NC1=O (stereo not given) the results were RN4220 kill -2 and ugtP null kill 10.
`Cc1cc(C)c2c(C)[nH]nc2n1` gave BioA inh-1 -3, RN4220 kill 1, ugtP null kill 8 and Mtb betalactam -8.
Screening Cc1ccc(SC(CCN2CCC(C)CCC2=O)c2ccccc2)cc1 (stereo not given) returned RN4220 kill -3 and ugtP null kill 10.
For Cc1nc2nc(SCC(=O)N3CCOCC3)nn2c(C)c1Cc1c(F)cccc1Cl the results were PfHsp40 yeast 0, BioA inh-1 94*, RN4220 kill -1, ugtP null kill 3, Mtb betalactam 6, BioA inh-2 -9, HepG2 cytotox -7 and NIH3T3 tox 5 -13.
`CCN1C[C@]2(COC)C(O)CC(OC)[C@@]34C5C[C@]6(O)C(OC)C(O)[C@@](OC(C)=O)(C5C6OC(=O)c5ccccc5)C(C(OC)C23)C14` (stereo not given in full) gave RN4220 kill 5 and ugtP null kill -1.
Screening CC(Oc1ccc(Cl)cc1)C(=O)NNC(=S)NC(=O)c1ccco1 (stereo not given) returned PfHsp40 yeast 68*, BioA inh-1 0, RN4220 kill 69, ugtP null kill 54 and Mtb betalactam 98.
Screening O=C(COC(=O)c1ccc([N+](=O)[O-])o1)NC1CCCC1 returned PfHsp40 yeast 3, BioA inh-1 -2, RN4220 kill 8, ugtP null kill 9 and Mtb betalactam 85.
CSc1ccc(C=CC(=O)c2ccc(NC(C)=O)cc2)cc1 was read as RN4220 kill 8 and ugtP null kill -3.
Screening COc1ccc(CCN2C(=O)C=CC2=O)cc1OC returned PfHsp40 yeast 138*.
N#CCC(=O)N1CC2(CC(c3cccc(NC(=O)COc4ccc(Cl)cc4)c3)=NO2)CC1C(N)=O (stereo not given) was read as RN4220 kill 7 and ugtP null kill 1.
Screening O=C(c1cccc(F)c1)N1CC[C@@H]2[C@H]1c1cc(-c3cccc(F)c3)ccc1N[C@@H]2CO returned BioA inh-1 73*, BioA inh-2 7, HepG2 cytotox inactive and NIH3T3 tox 5 -11[23.5 µM].
CN(C)CCCNC(=O)c1ccc(-c2nc(-c3ccc(Cl)cc3)cs2)cc1 was read as PfHsp40 yeast 4, BioA inh-1 2, RN4220 kill 32, ugtP null kill 84* and Mtb betalactam 81.
CC(=O)c1ccc(C(=O)N2CCCC(CO)(Cc3ccccc3C)C2)s1 (stereo not given) was read as PfHsp40 yeast 1, BioA inh-1 54*, RN4220 kill 7, ugtP null kill 14, BioA inh-2 -7, HepG2 cytotox -7 and NIH3T3 tox 5 -4.
`Cc1cccc(-c2nnc(SCC#N)n2-c2ccccc2)c1` gave PfHsp40 yeast 0, BioA inh-1 44*, RN4220 kill 3, ugtP null kill 3, Mtb betalactam -4, BioA inh-2 -6, HepG2 cytotox -6 and NIH3T3 tox 5 -5.
For COC(=O)c1sc(-c2ccc(Cl)cc2)cc1NC(=O)CSCC(=O)O the results were PfHsp40 yeast 1, BioA inh-1 4, RN4220 kill 18, ugtP null kill -9 and Mtb betalactam -3.
CC(=NOC(=O)NC(C)C)c1sc(-c2ccccc2)nc1C was read as RN4220 kill 4 and ugtP null kill 5.
For CSc1nc(N2CCOCC2)c2sccc2n1 the results were PfHsp40 yeast 1, RN4220 kill 7, ugtP null kill 15 and Mtb betalactam -2.
